Test results published in the supplement of paper PMC6555819.

How the values were obtained:
Test in all cases: PBM binding z-score (relative to random genomic background probes); higher = stronger binding; sequences stand for … in GC…GCGATTGACAGCGTAGAATGAAGG
[1] = tested on: RARb homodimer (NR concentration 270 nM)
In short: (§1)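 Each nuclear receptor dimer, without ligand, was incubated for 1 h on custom Agilent 4×180K protein-binding microarrays. Binding was detected with antibodies against each partner (one per run), and scanned fluorescence was regression-normalized. The binding z-scores are referenced to random human genomic background probes.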

[2] = tested on: RARg:RXRa (NR concentration 270 nM, RXRa partner concentration 90 nM)
In short: as §1

[3] = tested on: RARg homodimer (NR concentration 270 nM)
In short: as §1

[4] = tested on: RXRa DBDmut IVT, anti-RXR (DBD mutation: RXRa K156A/R161A, NR concentration 90 nM)
In short: as §1

[5] = tested on: RXRa homodimer (NR concentration 180 nM)
In short: as §1

[6] = tested on: THRa:RXRa (NR concentration 90 nM, RXRa partner concentration 90 nM)
In short: as §1

[7] = tested on: THRa homodimer (NR concentration 90 nM)
In short: as §1

[8] = tested on: VDR:RXRa (NR concentration 270 nM, RXRa partner concentration 90 nM)
In short: as §1

[9] = tested on: VDR homodimer (NR concentration 270 nM)
In short: as §1

| Sequence | PBM binding z-score [1] | PBM binding z-score [2] | PBM binding z-score [3] | PBM binding z-score [4] | PBM binding z-score [5] | PBM binding z-score [6] | PBM binding z-score [7] | PBM binding z-score [8] | PBM binding z-score [9] |
| --- | --- | --- | --- | --- | --- | --- | --- | --- | --- |
| TGAATGAGGTTAATGATCAGGGAACGTGGCGTCG | 0.436 | 1.4 | 1.07 | 0.589 | 1.67 | 1.97 | 0.6 | 0.633 | 0.544 |
| TGCCAAAGTTCAAAGGTAACGTAAGTATCCACAC | 3.8 | 6.37 | 6.18 | 4.65 | 7.16 | 3.44 | -0.0439 | 4.97 | 5.01 |
| CGTCCAAGGTCATAGGCGGTCAGTGAAGACAGAT | 4.09 | 6.05 | 6.4 | 3.89 | 5.94 | 4.35 | 2.21 | 4.7 | 3.22 |
| GCTAGTTGGTCAGTAAAAGATCACACACCGGTCG | 0.519 | 0.262 | 0.586 | -0.0346 | 0.0545 | -0.299 | -0.336 | -0.204 | -0.296 |
| AGAATGAGGTTATACGTAAATCAGGGAAGAAAGT | 0.771 | 1.56 | 1.08 | 1.72 | 2.06 | 2.17 | 0.605 | 1.21 | 0.824 |
| CAAACTAGGTCAAAGGGCAAAGTCGAGCCAACCA | 3.81 | 6.04 | 5.28 | 1.76 | 7.35 | 3.56 | 0.847 | 3.83 | 1.06 |
| CCTTACGGGTCAAGGCTATAGCACGGGTGGTACG | 2.91 | 4.66 | 4.36 | 0.343 | 5.14 | 2.39 | -0.0277 | 2.77 | 0.575 |
| CATCCAAGGTCATAGGAGGTCAGTGAAGACAGAT | 5.07 | 7.02 | 7.22 | 3.91 | 7.03 | 5.14 | 3.35 | 6.74 | 5.28 |
| ATCGAAAGGTCGAGGTGAGAATAGAGAAAGGGAA | 2.77 | 4.3 | 4.7 | 0.437 | 4.86 | 2.73 | 0.58 | 2.37 | -0.0619 |
| TCGAGTAGGTTACCAATGGGGAATTCAGCTTTCT | -0.273 | 0.258 | -0.0594 | 0.599 | 0.509 | -0.0396 | -1.08 | 0.0458 | -0.782 |
| TCAGACAGGTGAAGGTATCTCAGGTACGCAGTCG | 0.873 | 0.518 | 0.586 | 1.55 | 0.95 | 1.2 | 0.503 | 0.814 | 0.113 |
| TGAATGAGGTTATAACATCAGGGAACGTTGCAAA | -0.0288 | 1.33 | 0.791 | 0.901 | 2.09 | 1.78 | -0.00143 | 1.11 | 0.537 |
| GTACCAAGGTCAATAGGTCGTTGATGAGTAGGCG | 4.86 | 6.58 | 5.59 | 2.86 | 5.66 | 3.68 | 1.77 | 4.69 | 2.55 |
| ACTCTTAGTTGACTTAGGGCAACCGATACGACGC | 1.01 | 0.837 | 0.667 | 0.736 | 0.605 | 1.52 | 0.885 | 0.416 | 0.184 |
| CGAACTAGGTCACAGAGGTCAAAGTCCGTGCGTA | 5.38 | 7.57 | 7.52 | 3.54 | 8.15 | 4.58 | 2.83 | 8.3 | 6.98 |
| TCAGAAAGGTGAAGGTAACTCAGGTACGCAGTCG | 2.08 | 2.32 | 2.52 | 1.64 | 2.41 | 2.01 | 0.472 | 1.35 | 0.477 |
| TCTCGTAGATCAAAGGTTAAGAAAGCCGAAGCCT | 1.36 | 1.65 | 0.587 | 0.764 | 2.94 | 1.14 | -0.441 | 1.24 | 0.265 |
| TCTTGTAGATCAGCAGGAGGTTAAGAAAGATCGA | 0.33 | 0.611 | 0.176 | 0.327 | 0.81 | 0.885 | -0.878 | 0.561 | -0.496 |
| ATCGTAAGGTCGAAGGTGAGTATACCCACCCGAA | 1.59 | 2.97 | 2.44 | 1.58 | 3.4 | 2.98 | 1.59 | 2.04 | 0.909 |
| ACAGACAGGTGAGGAAGGTAACTCAGGCTATCAT | 0.672 | 0.425 | 0.577 | -0.639 | 0.267 | 0.957 | 0.208 | 0.159 | -0.55 |
| ACAGACAGGTGAGTCAAGGTAACTCAGCTGGACG | 0.0236 | 0.322 | 0.586 | -0.585 | 0.518 | 3.73 | 0.299 | -0.187 | -0.203 |
| GCTATTAGTTGCAAGGGCAACCGAATGATTCTCG | 1.12 | 0.13 | 0.552 | 0.914 | 0.35 | 0.666 | 0.326 | 0.134 | 0.363 |
| TCGAGTAGGTTAGTCGGGGCACTCAGCCAACATA | 0.461 | 0.0814 | -0.0518 | 0.105 | 0.249 | 1.35 | -0.252 | 1.2 | 0.195 |
| CAAATTAGGTCACCGGAAGGTCAAAGTCCGCATG | 5.53 | 8.32 | 7.57 | 2.34 | 6.18 | 4.78 | 3.89 | 5.86 | 3.8 |
| TAGCCTACGTCATTGGGCCAGTATAGTACGCATC | -0.397 | -0.281 | -0.0336 | -0.739 | -0.232 | -0.688 | -0.62 | -0.617 | -0.718 |
| CGAACTAGGTCATCCAGTACAGTGAATACATTGA | 3.05 | 3.9 | 4.84 | 2.61 | 2.78 | 3.04 | 1.43 | 5.08 | 2.24 |
